# Assay outcomes (PubChem BioAssay)
# Granule exo inh: lytic granule exocytosis inhibition; TALL-104 LAMP-1 surface exposure, flow cytometry; cells stimulated with thapsigargin and PMA; inhibition, % at 10 µM; hit rate 0.66% among 360,000;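 active means inhibition above about 55%, limit read from the data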
# Platelet DG rel: modulates dense granule release in human platelets; human platelet-rich plasma, SFLLRN dense granule ATP release, luminescence; hit rate 0.22% among 300,000; inhibition, %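 (compounds screened at 7.5 µM in platelet-rich plasma)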;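 active means mean replicate score, as percent of positive control, at or above 50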
# ABHD5-PLIN5 inh: inhibitors of human ABHD5-perilipin-5 interaction | Q00G26+Q8WTS1 | Split G. princeps luciferase complementation, luminescence, 4 h | AID 602281 | hit rate 0.78% among 360,000 | inhibition, % at 4 µM;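 active means inhibition above the mean inhibition across every tested compound plus 3 SD, cut at about 22% in these data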;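 further: 0% = DMSO only wells and the 100% control is not disclosed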
# Target sequence (Q00G26 whole entry, looked up): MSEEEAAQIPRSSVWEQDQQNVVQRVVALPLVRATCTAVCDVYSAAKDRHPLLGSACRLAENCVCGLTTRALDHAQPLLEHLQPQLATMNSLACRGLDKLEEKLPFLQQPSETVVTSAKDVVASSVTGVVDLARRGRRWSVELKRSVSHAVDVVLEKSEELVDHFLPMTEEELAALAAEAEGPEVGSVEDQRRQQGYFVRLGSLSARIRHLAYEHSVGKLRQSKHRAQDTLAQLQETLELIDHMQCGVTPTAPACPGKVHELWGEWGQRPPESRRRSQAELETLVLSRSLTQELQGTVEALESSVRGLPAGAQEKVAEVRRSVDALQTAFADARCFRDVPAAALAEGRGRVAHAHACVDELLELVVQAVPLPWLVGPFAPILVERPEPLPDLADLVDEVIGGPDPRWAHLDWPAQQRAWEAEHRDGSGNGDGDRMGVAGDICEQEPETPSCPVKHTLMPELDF
# Target sequence (Q8WTS1 whole entry, looked up): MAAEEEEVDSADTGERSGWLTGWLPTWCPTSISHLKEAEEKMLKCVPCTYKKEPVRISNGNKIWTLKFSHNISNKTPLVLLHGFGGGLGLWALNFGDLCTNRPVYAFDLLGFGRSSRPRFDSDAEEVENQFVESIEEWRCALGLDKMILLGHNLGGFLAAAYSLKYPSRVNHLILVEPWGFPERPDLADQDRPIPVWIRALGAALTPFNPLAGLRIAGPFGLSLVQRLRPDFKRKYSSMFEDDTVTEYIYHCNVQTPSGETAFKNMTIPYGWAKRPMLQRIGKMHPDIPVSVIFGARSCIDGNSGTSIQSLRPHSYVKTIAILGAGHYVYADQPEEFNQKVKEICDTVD
# PfM18AAP inh: blocks P. falciparum M18 aspartyl aminopeptidase; AID 1822; hit rate 1.2% among 290,000; recombinant PfM18AAP, H-Glu-NHMec fluorogenic cleavage; inhibition, % at 7.35 µM;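 active means inhibition above the campaign mean inhibition over all tested compounds plus 3 SD, cut at about 28% in these data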;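 further: 0% = plate median of test compound wells and 100% = 2 mM ZnCl2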
# Rce1 inhib: blocks yeast Ras-converting enzyme; Q03530; yeast membranes, quenched prenylated peptide cleavage fluorescence; calls only; hit rate 0.27% among 290,000; AID 2563;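 active means fall in fluorescence gain of 50% or more versus controls, with final raw signal at or below 3038400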;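 further: plate controls were neutral control wells for no effect and wells lacking membranes for full effect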
# Numbers without * were called inactive; i = inactive; ? = inconclusive; / = no result given; + = active, no number. Only some compounds are listed: those with a hit (about 2.6% of all), similar ones and a draw of the others.
SMILES,Granule exo inh,Platelet DG rel,ABHD5-PLIN5 inh,PfM18AAP inh,Rce1 inhib
N/C(=N\OC(=O)c1ccccc1)c1ccccn1,3,15,2,-5,i
COc1ccccc1CN(Cc1cc2cc3c(cc2[nH]c1=O)OCCO3)Cc1nnnn1Cc1ccco1,-3,9,-8,21,i
CN(C)c1ccc(/C=C/c2ccc3c4ccccc4ccc3[n+]2-c2ccccc2)cc1,-28,/,37*,3,/
Cc1cc(NC(=O)CCCN2C(=O)c3cccnc3C2=O)ccc1Br,0,-1,0,0,/
Cc1cc(N2CCOCC2)n2cc(-c3ccccc3)nc2n1,-1,-12,-10,-4,+
C=CCn1c(SCc2ccc(C#N)cc2)nnc1-c1ccc(C)cc1,0,-2,1,8,+
CC(C)C(=O)NC(c1ccco1)c1ccc2cccnc2c1O (configuration not stated),4,-3,2,30*,i
O=C(NC1CC2CCCC(C1)N2C(=O)Nc1ccccc1)c1ccccc1 (configuration not stated),-6,1,1,-1,i
COc1ccc(NCc2nc3ccccc3n2C)cc1,29,13,1,6,i
CCn1c(C)nc2cc(C(=O)NNC(=S)Nc3ccccc3OC)ccc21,/,-1,/,3,i
N/C(=N\OC(=O)c1ccc(F)cc1)c1nonc1N,-3,3,-1,-6,i
CCC(c1nc2ccccc2[nH]1)n1c(=O)c(-c2ccccc2)nc2ccccc21 (configuration not stated),3,/,2,/,/
N=c1c(S(=O)(=O)c2ccccc2)cc2c(=O)n3ccccc3nc2n1Cc1cccnc1,-5,1,-9,/,i
O=Nc1nc2ncccn2c1-c1ccccc1,6,/,9,/,/
C=Cc1ncc(OC)c2c1[nH]c1ccccc12,34,-4,24*,/,i
COCCn1nnnc1C(c1cc2cc(OC)c(OC)cc2[nH]c1=O)N1CCN(c2ccc(O)cc2)CC1 (configuration not stated),-3,4,6,28*,i
Cc1cccc(/C(N)=N/OC(=O)c2ccc3c(c2)OCO3)c1,?,64*,2,-4,i
CCc1ccc(-c2nc(CS(=O)CC(=O)NCCN3CCCCCC3)c(C)o2)cc1 (configuration not stated),4,-3,2,4,i
CCOC(=O)c1cc(C)[nH]c(=O)c1C#N,0,-4,2,-4,+
CCCCC(=O)NC(c1ccc(Cl)cc1)c1ccc2cccnc2c1O (configuration not stated),11,3,22*,1,i
Cc1ccc(OCCOC(=O)c2c(-c3ccccc3)noc2C)cc1,73*,-2,-6,-5,i
CC1=NN(c2ccccc2)C(=O)/C1=C\c1ccc(Br)s1,-1,1,-11,25,+
Cc1cc(NS(=O)(=O)c2ccccc2)c([N+](=O)[O-])cc1C,-2,-1,6,-11,+
CCCCOc1ccc(C(=O)Nn2c(-c3cccs3)nc3ccccc3c2=O)cc1,1,10,-5,-10,+
COC(=O)C1=C(C(=O)OC)[C@]2([C@@H]3CC=CCN[C@@H](Cc4ccccc4)C(=O)N3Cc3ccccc3)C=C[C@H]1O2,13,/,-4,/,/
SMILES,Granule exo inh,Platelet DG rel,ABHD5-PLIN5 inh,PfM18AAP inh,Rce1 inhib
Cc1ccc(Oc2coc3cc(OC(=O)c4cccs4)ccc3c2=O)cc1,-2,0,7,-13,i
CC(C)(C)NC(=O)Nc1ccc(F)c(Cl)c1,6,-1,1,1,i
Oc1cccc(-c2sc3ccccc3c2-c2ccc(OCCN3CCCCC3)cc2)c1,59*,/,12,/,/
C#CCOCCOCCOCCNc1nc(N2CCN(C(=O)[C@H](Cc3ccc(O)cc3)n3cc([C@@H](N)C(C)CC)nn3)CC2)nc(N2CCN(C(=O)[C@H](Cc3cc4ccccc4[nH]3)n3cc([C@@H](N)C(C)CC)nn3)CC2)n1 (some centres not stated),9,-3,25*,-8,i
C#Cc1ccc([C@H]2C=C(C(=O)N3CCN(Cc4ccccc4)CC3)O[C@@H](OCC)[C@@H]2CCCO)cc1,0,11,-2,4,i
Cn1c(=O)c([N+](=O)[O-])c(Cl)c2ccccc21,71*,-9,34*,-32,i
COC(=O)Cn1c(CCC(=O)O)ccc1-c1ccccc1,-5,-33,3,7,+
COc1ccc(/C=N/NC(=O)c2cc3c(OC)ccc(OC)c3[nH]2)cc1O,62*,9,-3,9,i
